About 83,000 compounds went through this panel and 20% of them were active in at least one assay; those are over-represented in the sample as a whole.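 The test compound was applied at a single concentration to cells in 96-well plates for 48 hours, and percent growth was recorded.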 Unmarked numbers belong to inactive results. Calls of active or inactive are those of the source. The calls were made as follows: active = growth percent below 10; inactive = the rest.
Assays:
Assay in all cases: NCI-60 one-dose screen, 48 h (100 = growth as untreated, 0 = no growth, -100 = all killed)
Settings in all cases: 10 µM unless noted
[1] = tested on: HT29 colon
[2] = tested on: SNB-75 CNS
[3] = tested on: U251 CNS
[4] = tested on: PC-3 prostate
[5] = tested on: UACC-62 melanoma
[6] = tested on: LOX IMVI melanoma
[7] = tested on: SK-MEL-28 melanoma
[8] = tested on: SK-MEL-2 melanoma
[9] = tested on: EKVX NSCLC
[10] = tested on: SN12C renal
[11] = tested on: UO-31 renal
[12] = tested on: TK-10 renal
[13] = tested on: CAKI-1 renal
[14] = tested on: A498 renal
[15] = tested on: CCRF-CEM leukemia
[16] = tested on: MOLT-4 leukemia
[17] = tested on: SR leukemia
[18] = tested on: SNB-19 CNS
[19] = tested on: SK-MEL-5 melanoma
[20] = tested on: ACHN renal

Compound | growth [1] | growth [2] [%] | growth [3] [%] | growth [4] [%] | growth [5] [%] | growth [6] | growth [7] [%] | growth [8] | growth [9] [%] | growth [10] [%] | growth [11] | growth [12] [%] | growth [13] [%] | growth [14] | growth [15] | growth [16] | growth [17] | growth [18] [%] | growth [19] | growth [20] [%]
C=C(C[C@@](O)(C(=O)Oc1ccccc1)C(=O)C1CCCCC1)c1ccccc1 | 103% | 72.3 | 95.8 | 84.2 | 90.3 | 101% | 98 | 105% | 94.4 | 98 | 83.8% | 97.7 | 87.3 | 106% | 95.4% | 101% | 103% |  |  | 
COc1ccc(C2CC(c3cccc(Nc4ccnc5cc(Cl)ccc45)c3)=NN2C=O)cc1 (stereo not given) | -55.8% (active) |  | 16.5 | 25.7 | 36 | 31.7% | 62.4 | -9.66% (active) | 39.4 | 37.9 | 22.8% | 41.5 | 17.4 | 7.17% (active) | 7.54% (active) | 15.8% | 6.76% (active) | 42.3 | 14% | 45.5
CCCCCCCCCCCCCCCCN=C(CC(=O)O)C(=O)O | 82.1% | 91.6 | 101 |  |  | 90.5% | 103 | 92.8% | 113 |  | 89.8% | 83.9 | 104 | 95.6% | 86.1% | 79.4% | 65.6% |  | 113% | 105
CCOC(=O)c1c(C)c(C(=O)OCC)n(C)c1C | 88.5% | 83.6 | 99.5 |  | 83.8 | 103% |  |  | 75 | 104 | 81.2% | 78.4 |  | 83.9% |  | 87.1% | 87.8% |  | 126% | 95.6
COc1ccc2nc3cc(Cl)ccc3c(Nc3cc(C(C)C)c(O)cc3C)c2c1 | 5.84% (active) | 63.7 | 19.5 |  | 65.8 | 26.8% | 71.4 |  | 25 | 54.9 | -6.15% (active) | 15.7 |  | 60.2% | -25.9% (active) | 18% | 16.9% |  | -91% (active) | 61.6
CSc1ncc2ncn(C3OC(CO)C(O)C3O)c2n1 (stereo not given) | 108% | 96 | 103 |  | 103 | 108% | 115 |  | 107 | 120 | 111% | 122 |  | 99.6% | 99% | 109% | 111% |  | 129% | 105
O=C(CN1CCCCC1)Sc1nnc2sc3ccccc3n12 | 118% | 74.6 | 98.5 | 93 | 107 | 103% | 120 | 109% | 104 | 103 | 68.3% | 122 | 86.2 | 107% |  | 98.1% | 99.9% |  |  | 118
C=C1CC[C@@H]2[C@](C)(COC(C)=O)[C@H](OC(C)=O)CC[C@@]2(C)[C@@H]1CC(Nc1ccc(S(=O)(=O)Nc2cc(C)on2)cc1)C1=CCOC1=O (stereo not given in full) | -11% (active) | 59.4 | 30 |  | 19.8 | -72.7% (active) | 38.1 | 63% |  | 31.8 | 56.9% | 58.4 | 44 | 98.6% | -19.1% (active) | -7.86% (active) | 1.4% (active) |  | 44.1% | 19.5
Clc1ncn[nH]1 |  | 83.6 | 98.2 | 101 | 99.7 | 102% | 103 | 99.4% |  | 103 | 89.9% | 93.8 |  | 106% | 103% | 105% | 94% | 102 | 111% | 98.3
Cc1cc([N+](=O)[O-])c(C)cc1C(=O)O | 104% |  | 109 | 99 | 100 | 103% | 110 |  | 112 | 105 | 85.4% | 105 | 97.4 | 96.6% | 104% | 112% |  | 101 |  | 99.8
